# Among all 5,600 compounds or so, about 390 (7%) showed an effect of 50% or more. What follows is part of a selection rich in strong results, with near analogues and random picks from the rest.
# Target: T1, Protein deacetylase HDAC6 (Homo sapiens) (UniProt Q9UBN7)
# T1 sequence (whole entry): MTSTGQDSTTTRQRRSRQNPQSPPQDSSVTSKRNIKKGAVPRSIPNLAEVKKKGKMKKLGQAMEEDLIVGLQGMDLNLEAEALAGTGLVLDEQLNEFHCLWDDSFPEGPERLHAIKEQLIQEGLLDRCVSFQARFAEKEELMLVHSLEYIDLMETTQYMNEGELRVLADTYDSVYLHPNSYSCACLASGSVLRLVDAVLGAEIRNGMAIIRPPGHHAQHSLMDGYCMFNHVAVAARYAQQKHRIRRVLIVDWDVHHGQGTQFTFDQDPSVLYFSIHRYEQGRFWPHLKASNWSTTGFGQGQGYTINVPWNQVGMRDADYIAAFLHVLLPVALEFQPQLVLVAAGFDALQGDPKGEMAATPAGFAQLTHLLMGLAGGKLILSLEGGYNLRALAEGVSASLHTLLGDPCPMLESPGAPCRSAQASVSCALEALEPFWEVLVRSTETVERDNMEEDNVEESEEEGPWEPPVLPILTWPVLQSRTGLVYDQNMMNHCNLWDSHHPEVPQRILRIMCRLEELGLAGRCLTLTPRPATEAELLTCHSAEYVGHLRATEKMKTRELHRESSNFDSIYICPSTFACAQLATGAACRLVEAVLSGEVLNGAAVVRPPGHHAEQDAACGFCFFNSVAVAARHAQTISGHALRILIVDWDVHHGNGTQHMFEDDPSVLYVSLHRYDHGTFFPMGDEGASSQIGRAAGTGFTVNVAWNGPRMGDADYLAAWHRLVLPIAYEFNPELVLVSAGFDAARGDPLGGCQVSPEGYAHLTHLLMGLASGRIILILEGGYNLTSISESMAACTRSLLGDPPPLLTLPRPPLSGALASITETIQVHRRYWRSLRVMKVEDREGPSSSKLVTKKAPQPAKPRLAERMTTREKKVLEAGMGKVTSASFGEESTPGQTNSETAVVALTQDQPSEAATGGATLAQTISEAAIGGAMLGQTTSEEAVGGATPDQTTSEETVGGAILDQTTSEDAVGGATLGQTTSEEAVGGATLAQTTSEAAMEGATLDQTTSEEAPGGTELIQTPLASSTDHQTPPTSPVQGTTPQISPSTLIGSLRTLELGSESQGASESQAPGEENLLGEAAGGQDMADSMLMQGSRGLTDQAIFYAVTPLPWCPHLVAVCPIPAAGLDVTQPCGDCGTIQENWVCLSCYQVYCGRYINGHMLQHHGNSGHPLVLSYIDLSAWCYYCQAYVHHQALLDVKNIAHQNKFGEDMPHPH
# Details: at 10 µM
row,Compound,inhibition [%]
1,O=C1NC(=O)/C(=C\c2ccc(-c3ccc(F)cc3)o2)S1,60.3
2,O=C(Nc1ccncc1)C(=O)c1cn(Cc2ccc(Cl)cc2)c2ccccc12,11.2
3,CC12CCC(=O)C=C1CCC1C2[C@@H](O)CC2(C)C1CC[C@]2(O)C(=O)COP(=O)(O)O (stereo partly drawn),2.87
4,CCCCN(CCCC)C(=O)CN1C[C@H](c2ccc3c(c2)OCO3)[C@@H](C(=O)O)[C@@H]1c1ccc(OC)cc1,34.1
5,OCCn1cc(-c2ccc3c(c2)CC/C3=N\O)c(-c2ccncc2)n1,-0.22
6,CCOc1ccc(/C=C2\NCCc3cc(OCC)c(OCC)cc32)cc1OCC,7.94
7,CSc1nc(N)cc(Oc2ccc(-c3nnc(Nc4cccc(C(F)(F)F)c4)[nH]3)cc2)n1,10.4
8,CCN1CCN(Cc2ccc(C(=O)Nc3ccc(C)c(Oc4ccc5c(c4)CC(=O)N5)c3)cc2C(F)(F)F)CC1,42.8
9,NS(=O)(=O)Oc1ccc2c3c(c(=O)oc2c1)CCCCC3,91.6
10,COC(=O)[C@H](CC(C)C)NC(=O)[C@H](N)CC(C)C,10.2
11,COc1cc2c(Oc3ccc4[nH]c(C)cc4c3F)ccnc2cc1OCC1(N)CC1,54.9
12,O=C(OCC(COC(=O)c1cccnc1)(COC(=O)c1cccnc1)COC(=O)c1cccnc1)c1cccnc1,7.98
13,C[N+](C)(CF)CCO,0.62
14,O=C(O)c1ccccc1NCCc1ccccc1,42.4
15,CN1c2ccccc2C(NCCCCCCC(=O)O)c2ccc(Cl)cc2S1(=O)=O (stereo not drawn),64.5
16,CN1CCN(c2ccc3[nH]c(-c4ccc5[nH]c(-c6ccc(O)cc6)nc5c4)nc3c2)CC1,64
17,Cc1cccc(NC(=O)N[C@@H]2N=C(c3ccccc3)c3ccccc3N(C)C2=O)c1,10.7
18,CCCSc1ccc2[nH]c(NC(=O)OC)nc2c1,58.8
19,COc1ccc(-c2cnc3c(-c4cccc5ncccc45)cnn3c2)cc1,-9.41
20,O=C(O[C@@H]1Cc2c(O)cc(O)cc2O[C@@H]1c1cc(O)c(O)c(O)c1)c1cc(O)c(O)c(O)c1,11.9
21,O=C(Nc1ccc(S(=O)(=O)Nc2ccccc2Cl)c(Cl)c1)c1ccccn1,50.8

row,Compound,inhibition [%]
1,Cc1nc[nH]c1CCN,0.18
2,CC[n+]1c(-c2ccccc2)c2cc(N)ccc2c2ccc(N)cc21,2.78
3,Cc1cc(Nc2cc(C)c(C#N)c(N[C@@H](C)CCCC(C)(C)O)n2)n[nH]1,27.9
4,CN(C)[C@@H](CCOc1cccc2ccccc12)c1ccccc1,53
5,O=S(=O)(O)c1ccc(O)cc1,4.16
6,CC(=O)NCCNc1cc(Cl)nn2c(-c3cccc(S(=O)(=O)N(C)C)c3)c(C)nc12,15.6
7,CC1(C)[C@H]2CC[C@@]1(C)[C@H](O)[C@@H]2O (racemic),31.2
8,COc1cc(NC(=O)c2ccccn2)ccc1Cl,101
9,CCOC(=O)C1=C(N)Oc2ccc(Br)cc2[C@H]1[C@H](C#N)C(=O)OCC,52.9
10,Cn1c(C#N)ccc1-c1ccc2c(c1)C(C)(C)OC(=S)N2,12.5
11,Cc1ncc([N+](=O)[O-])n1CC(O)CN1CCOCC1 (stereo not drawn),-5.36
12,N=C(N)NCCC[C@H](N)C(=O)O,3.94
13,C[C@@H]1C(=O)O[C@H]2CC34[C@H]5C[C@@H](C(C)(C)C)C36[C@@H](OC(=O)[C@@H]6O)O[C@@]4(C(=O)O5)[C@]21O (stereo partly drawn),26.8
14,Cc1ccc2c(c1)Cc1c(C(=O)NN3CCCCC3)nn(-c3ccc(Cl)cc3Cl)c1-2,1.48
15,CC(=O)O[C@@H]1CC[C@@]2(C)[C@@H](CC[C@]3(C)[C@@H]2C(=O)C=C2[C@@H]4[C@@H](C)[C@H](C)CC[C@]4(C)CC[C@]23C)[C@@]1(C)C(=O)O,-8.47
16,COC1(C[S+]([O-])c2ccccc2)CCN(CCc2c[nH]c3ccc(F)cc23)CC1 (stereo not drawn),4.5
17,CCCCCCCCCCCCCCCc1cccc(OCC(=O)NCCO)c1,-3.57
18,CC1(CN)Cc2ccccc2C1,0.58
19,O=C(O)C1CSCN1 (stereo not drawn),8.04
20,O=c1[nH]c2ccccc2c(=O)n1CCCN1CCN(c2ccccc2)CC1,8.65
21,Nc1ncnc2c1ncn2[C@@H]1O[C@H](COP(=O)(O)OP(=O)(O)OP(=O)(O)O)[C@@H](O)[C@H]1O,-7.9

row,Compound,inhibition [%]
1,CNc1ccc([N+](=O)[O-])cc1-n1cnc(-c2ccc(C(F)(F)F)cc2)c1,-2.07
2,O=C(NCC1CCOCC1)c1cnc(Nc2ccc(Cl)cc2Cl)nc1C(F)(F)F,-5.57
3,NS(=O)(=O)c1ccc2c(c1)C1C=CCC1C(c1ccc(Br)cc1)N2 (stereo not drawn),8.71
4,C[C@@H](O[C@H]1OCCN(Cc2nn[nH]c2CN(C)C)[C@H]1c1ccc(F)cc1)c1cc(C(F)(F)F)cc(C(F)(F)F)c1,12.9
5,Cn1cccc1/C=C1\C(=O)NC(=O)c2ccccc21,61.5
6,C[C@]12C=CC(=O)N[C@@H]1CC[C@@H]1[C@@H]2CC[C@]2(C)[C@@H](C(=O)Nc3cc(C(F)(F)F)ccc3C(F)(F)F)CC[C@@H]12,34.1
7,Cc1ccnc2c1CCCC2C(N)=S (stereo not drawn),-0.81
8,CC(C)COC(=O)c1ccc(N)cc1,82.8
9,Nc1nc(NC2CC2)c2ncn([C@H]3C=C[C@@H](CO)C3)c2n1,-5.79
10,O=C(Nc1cnc(Cl)nc1)c1ccc(F)c(F)c1,8.67
11,CO[C@@H]1[C@H](O)[C@@H](CO)O[C@H]1n1cnc2c(NC3CCCCC3)ncnc21,13.2
12,C#Cc1cncc([C@@H]2CCCN2C)c1,18.9
13,CN[C@@H]1[C@H](O[C@H]2[C@H](O[C@H]3[C@H](O)[C@@H](O)[C@H](NC(=N)N)[C@@H](O)[C@@H]3NC(=N)N)O[C@@H](C)[C@]2(O)CO)O[C@@H](CO)[C@H](O)[C@H]1O,8.93
14,c1ccc2sc(SNC3CCCCC3)nc2c1,80
15,CN1CC[C@@]2(C)c3cc(OC(=O)Nc4ccccc4)ccc3N(C)[C@@H]12,54
16,CCCCCCCCCCCCCCCCCC(=O)OC[C@@H](O)[C@H]1OC[C@H](O)[C@H]1O,1.06
17,C[C@@H]([C@H](O)c1ccccc1)N(C)C,-0.94
18,C[C@]12CC[C@@H]3c4ccc(O)cc4CC[C@H]3[C@@H]1[C@@H](O)[C@@H](O)[C@@H]2O,5.04
19,CCN1C[C@H](C)n2c(c(O)c3c(=O)n(Cc4ccc(F)c(Cl)c4)nc(C(=O)NC)c32)C1=O,19.2
20,COc1ccc(Nc2ccn(-c3ccccc3)n2)cc1,101
21,O=C(O)c1ccc(-c2ccc3cc(C45CC6CC(CC(C6)C4)C5)c(O)cc3c2)cc1,-6.28

# — ChEMBL document CHEMBL4808148, “HDAC6 screening dataset using tau-based substrate in an enzymatic assay yields selective inhibitors and activators” (2021)
